# Inconclusive results are not listed. Active and inactive are the calls of the source. The calls were made as follows: active = hit-call score of the fitted dose curve at least 0.9, where 1 is the maximum; inconclusive = response in the unintended direction; inactive = score below 0.9.
# Molecular target: human Phosphatase and Tensin Homolog (PTEN), PTEN (gene 5728) (UniProt P60484)
# Assay: NVS_ENZ_hPTEN: NovaScreen (NVS) Enzymatic Assay for human Phosphatase and Tensin Homolog (PTEN) (AID 2283203)
# Description: NVS_ENZ_hPTEN is a biochemical, single-readout assay that uses extracted gene-proteins in a cell-free assay. Measurements were taken 1 hour after chemical dosing in a 384-well plate.NVS_ENZ_hPTEN is one of one assay component(s) measured or calculated from the NVS_ENZ_hPTEN assay. It is designed to make measurements of enzyme activity, a form of enzyme reporter, as detected with fluorescence intensity signals by Fluorescence and electrophoretic mobility shift technology.Data from the assay component NVS_ENZ_hPTEN was analyzed into 1 assay endpoint. This assay endpoint, NVS_ENZ_hPTEN, was analyzed in the positive analysis fitting direction relative to DMSO as the negative control and baseline of activity. Using a type of enzyme reporter, loss-of-signal activity can be used to understand changes in the enzymatic activity as they relate to the gene PTEN. Furthermore, this assay endpoint can be referred to as a primary readout, because this assay has produced multiple assay endpoints where this one serves a enzymatic activity function. To generalize the intended target to other relatable targets, this assay endpoint is annotated to the phosphatase intended target family, where the subfamily is dual-specific phosphatase.
# Binding assays used specific radioligands (tritiated, iodinated) with non-radioactive competitive displacement ligands in agonist or antagonist protocols (as indicated) and various reference compounds and inhibitors to titrate specific binding to receptors and transporters. Most enzyme assays (CYPs, kinases, phosphatases, proteases, HDACs) used recombinant protein and specific substrates (fluorescence mostly, some colorimetric and radioactive) and inhibitors, followed by a biochemical separation of substrate and product. All assays for the biochemical HTS were initially run in duplicate at a single concentration (10 uM for CYP450 assays and 25 uM for all others). […] Each assay was run with positive and negative controls, and concurrent controls on every plate. The follow-up (secondary) screen tested active chemical-pairs in concentration series, as well as a few additional assays not tested in the primary screen, some selected negative inactives, and several cases re-run in the concentration series for confirmatory purposes.
# human Phosphatase and Tensin Homolog (PTEN), PTEN (gene 5728), sequence (P60484 whole entry, looked up): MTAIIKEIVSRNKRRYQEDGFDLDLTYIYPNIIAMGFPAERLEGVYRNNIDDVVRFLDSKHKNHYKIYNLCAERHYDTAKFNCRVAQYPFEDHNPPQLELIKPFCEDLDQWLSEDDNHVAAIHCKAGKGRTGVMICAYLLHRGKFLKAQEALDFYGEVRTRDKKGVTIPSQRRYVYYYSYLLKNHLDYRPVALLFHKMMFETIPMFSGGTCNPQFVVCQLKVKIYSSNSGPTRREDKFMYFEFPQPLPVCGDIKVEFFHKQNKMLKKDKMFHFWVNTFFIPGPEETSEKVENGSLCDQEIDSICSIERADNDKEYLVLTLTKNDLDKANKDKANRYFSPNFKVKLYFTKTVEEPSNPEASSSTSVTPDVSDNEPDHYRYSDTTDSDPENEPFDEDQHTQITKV
Structure (SMILES),outcome,AC50
Cc1ccc(C(=O)Cl)cc1,inactive,–
ClC(Cl)=C(c1ccc(Cl)cc1)c1ccccc1Cl,inactive,–
CC(C)(C)OOC(C)(C)C,inactive,–
Nc1ccc([N+](=O)[O-])cc1Cl,–,2.67 µM (active)
CC(Cl)CN(C)C (stereo not given),inactive,–
O=[N+]([O-])c1cc(Cl)ccc1Cl,inactive,–
O=c1ssc(Cl)c1Cl,inactive,–
Clc1ccc(Oc2ccccc2)cc1,inactive,–
Cn1[nH]nnc1=S,–,1.08 µM (active)
CCOP(=S)(OCC)SCSc1ccc(Cl)cc1,inactive,–

# Source: PubChem BioAssay (EPA / NIEHS)
